# Whole data set: some 25,000 sequences, median “ln(normalized median fluorescence intensity)” near 7.1, cut for the highest 2% near 10. Many of the other results were omitted from the sample, so the highest values are more common in it than they were.
# Test system: PfSIP2 AP2 domain 1 (GST-tagged)
# Experiment: gcPBM binding intensity (ln(normalized median fluorescence intensity)); higher = stronger DNA binding
# Procedure, shortened: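 In this array assay, P. falciparum DNA-binding domains with a GST tag, expressed in E. coli, were applied for 1 h to primer-extended double-stranded 36-bp intergenic genomic probes and negative controls on an Agilent 4 × 180k array. Bound protein was visualised with Alexa488 anti-GST antibody at 488 nm. Binding intensity is the highest Masliner-normalised natural-log median intensity across replicate spots of either probe orientation.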
row,Sequence,gcPBM binding intensity (ln)
1,AACATTATTTTGTGTACACATTCGGTTATATTATAT [CACACA_site5628],7.31
2,CAGGGCAGGGGGAAGGGTACACATAAAAGAAAATAA [XGTACX_site172],8.34
3,CAGTTGTTAATTTGTGTGCACCAAATATTATACATA,11.2
4,TGTTTTATTTATTAAGCACACGCGATTTAAAAAATA [CACACA_site981],6.79
5,AATGGGATCATGGTATGTACTTACACAAATGAATTA [XGTACX_site5389],6.82
6,AATAATATTTATTTTTGTACATATGTGCATTATAAA [XGTACX_site3682],7.13
7,ATGAATAAATAGGTCACACACAAATATATATAAATA [CACACA_site2416],6.98
8,ATTTTTTAAATTTAAACACACATTTTGTATATGTTT [CACACA_site1654],7.02
9,ATCATTCCACTTTTCACACATATCTCTATTTCTATC [CACACA_site4723],7.37
10,AATTATATGAAATAAACACACATATGTAATATTACA [CACACA_site1928],6.76
11,ATGTTAATTAATGAGGTGCATTGAATATTTCAATAA,10.6
12,ATTTTTATGTTGAAAAGTACTTGAATCCCATGTAAC [XGTACX_site4453],7.09
13,TATTTTTATTATATGGTGCATATATACATACATATA,10.4
14,TATATTTTATATATGGTGCAACTTTTATTTAAATAA,10.6
15,TTAAATATTTTTAGAGTGCATGTAATAAAAATATAA [GTGCAC_site9414],10.2
16,ATATATATTATCATTGTGCACTTATTTATATACCTT,10.5
17,AAAAAAAAAAAAAAAGTGCACTGAAAATATATTGAA [GTGCAC_site9395],10.9
18,TATGTTTACATATACGTGCACATGAATGTATACATT [GTGCAC_site9894],9.69
19,TTTTTATTAAGACATGCATGGAAACGCACTATTTTA [TGCATGCA_site999],9.74
20,AAAAAAAAAAAAAAAAAAATATATTATATATATATA [XGTACX_negctrl_site467],9.19
21,ATATTTATAAATTGCACACAAATAATAACATTATAT [CACACA_site5322],7.13
22,CATATAATAAATAATTGTACTTGATATAATATTATG [XGTACX_site3562],6.91
23,ATATACACCTGAGAGGTGCATATATATAAAATTTAC,11.2

row,Sequence,gcPBM binding intensity (ln)
1,ATATTTTTATTAGTAGTGCAATTTAGTGTATATATA [GTGCAC_site9542],8.39
2,AAAAAAACAACATGCACACGCACACCCAAAAAAAGC [CACACA_site72],7.96
3,GCATATGATGAGCATATAATCATAAGAAAAAAAAAA [CACACA_negctrl_site701],6.72
4,TACGTTGTATATTTTTGTACATATTGAATTACAAAA [XGTACX_site5906],6.95
5,CATCTCATATTTTGAAGTACTAAGAAAAGATATAAA [XGTACX_site6867],7.07
6,TATATCTTAATATTTACACACATGCGCACCCATAAA [CACACA_site5349],12
7,TGTAGTCTGGAGAAAAGTACACAGTATCTGGTAGCT [XGTACX_site2012],6.95
8,AAAATATAATATAATGCACACATAAAAAAAAAAAAA [CACACA_site7989],7.19
9,AAAAAAAAAAATTAAAGTACAAAAATATTAAAAATA [XGTACX_site6517],6.8
10,ATGGTTATATTTGAAGTGCAAAAAAAAATATATGTA,8.55
11,ACCTACACAAGCATTAAACACACAAAAGGGATACTT [CACACA_site8273],7.18
12,AAATAACAAAAGAAGGTGCTCATAAAAATTCATACA [GTGCAC_site9864],8.23
13,TTGTTCTTATTTCATTTTTATATGATATTTCATTAT [CACACA_negctrl_site1619],7.17
14,AATTTTTTTTTTTTTTTTTTTTATATATGTGTGTGT [XGTACX_negctrl_site129],7.29
15,TCTTTCCTTATTAAAACACACAAATACATTATTTAA [CACACA_site2147],7.13
16,AAATGAACAAGTGGCACACACACATTCTAACTAATT [CACACA_site3203],6.93
17,AAATATTTATAAATTGCACACAAATAATAACATTAT [CACACA_site8737],7
18,AAAAAATTAACGAGTGCACACATATTTAGATAAAAT [CACACA_site8958],10.6
19,TCCATCCACATATATGTACACACATATATATATATA [CACACA_site8970],9.43
20,AGTACAGACATAGACACACACACACCCATAAAAAAA [CACACA_site1515],7.24
21,AAAATAAAAAGAAAAAGAAAAAAGGGGGGGTAGGGG [CACACA_negctrl_site1048],7.86
22,ACGTTAGGCTTATTTGCACACTTGTATTAAAATTTT [CACACA_site4854],7.27

# Reference: the supplement of paper PMC11417369
